Screening data (PubChem BioAssay)
Sampled rows, rich in hits. Any-hit rate of the full collection: about 3%.
Mtb BioA inh = M. tuberculosis BioA enzyme inhibitors, primary screen, biochemical, plate reader, single point, HTS; purified M. tuberculosis BioA enzyme; inhibition, % at 9.99 µM; 360,000 compounds, 0.096% hits; in the data active = inhibition above about 40%
GDH-TPI counter-1 = GDH-TPI coupling enzyme inhibitors, primary screen, artefact control for M. tuberculosis FBA inhibitor project, biochemical, absorbance, full deck; GDH-TPI coupled enzyme counterscreen, NADH absorbance; inhibition, % at 4.8 µM; 360,000 compounds, 1.2% hits; AID 588335, 2011; in the data active = inhibition above about 30%
FBA Mtb inh = Mtb FBA enzyme inhibitors, primary screen, biochemical, fluorescence, strain H37Rv; Fructose-bisphosphate aldolase (Mycobacterium tuberculosis (strain ATCC 25618 / H37Rv)), …; purified M. tuberculosis FBA, fluorescence read-out; inhibition, % at 1 µM; 360,000 compounds, 2.3% hits; AID 588726, 2011
Target sequence (P9WQA3 whole entry, looked up): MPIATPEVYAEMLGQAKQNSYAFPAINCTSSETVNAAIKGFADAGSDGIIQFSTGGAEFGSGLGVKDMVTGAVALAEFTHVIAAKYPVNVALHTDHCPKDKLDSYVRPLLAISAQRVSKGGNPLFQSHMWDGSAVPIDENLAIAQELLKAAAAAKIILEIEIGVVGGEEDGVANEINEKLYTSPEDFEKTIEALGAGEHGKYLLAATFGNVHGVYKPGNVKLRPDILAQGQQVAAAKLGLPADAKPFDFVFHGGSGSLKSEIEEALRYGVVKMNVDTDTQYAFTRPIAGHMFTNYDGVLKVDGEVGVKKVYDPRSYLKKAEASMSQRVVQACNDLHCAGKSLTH
BH1578 lux ind = inducers of Vibrio cholerae quorum light production without autoinducers, primary screen, BH1578 luxS cqsA deficient, single point | V. cholerae BH1578 lux reporter, luminescence, 6 h | activation, % at 18.7 µM | 350,000 compounds, 0.16% hits; in the data active = activation mostly above about 9.7%, no sharp cut-off
Mtb FBA confirm = M. tuberculosis aldolase blockers, biochemical, fluorescence, strain H37Rv, confirmation; 5,600 compounds, 78% hits; shares compounds with FBA Mtb inh; purified M. tuberculosis FBA, fluorescence read-out; inhibition, % at 1 µM; AID 651616, 2012
GDH-TPI counter-2 = GDH-TPI coupling enzyme inhibitors, artefact control for M. tuberculosis FBA inhibitor project, biochemical, fluorescence, high throughput; shares compounds with FBA Mtb inh; GDH-TPI coupled enzyme counterscreen; inhibition, % at 1 µM; 5,600 compounds, 81% hits; in the data active = inhibition above about 10%
GDH-TPI dose = GDH-TPI coupling enzyme inhibitors, dose response, artefact control for M. tuberculosis FBA inhibitor project, biochemical, fluorescence, IC50 | GDH-TPI coupled enzyme assay, artifact counterscreen | IC50, µM | AID 652145, 2013 | 170 compounds, 79% hits | shares compounds with FBA Mtb inh; call rule not given here
Numbers stand for hits; n = inactive; x = no result shown; + = active, no number. Rule as the data show it, unless noted: active = inhibition above about 27%; inactive = the rest.

SMILES | Mtb BioA inh | GDH-TPI counter-1 | FBA Mtb inh | BH1578 lux ind | Mtb FBA confirm | GDH-TPI counter-2 | others
C[C@H](CO)N1C[C@H](C)[C@H](CN(C)C(=O)CC2CC2)Oc2cc(C#CC3CC3)ccc2S1(=O)=O | n | x | x | x | x | x
COc1ccc(/C=N/c2oc(-c3ccccc3)cc2C#N)cc1 | n | n | n | n | x | x
NC(=O)[C@@H]1[C@H]2C(=O)O[C@H](c3ccccc3)[C@H](c3ccccc3)N2[C@H](c2ccc(O)cc2)[C@@]12C(=O)Nc1ccc(C#CC3=CCCCC3)cc12 | n | x | x | x | x | x
COc1ccc(-c2nc3nc(N)nn3cc2C)cc1F | n | n | 27.8 | n | 82.0 | 70.1
C[C@H](CO)N1C[C@H](C)[C@@H](CN(C)C(=O)NC2CCCCC2)Oc2ccc(NC(=O)Nc3ccc4c(c3)OCO4)cc2CC1=O | n | x | x | x | x | x
O=C(NC1CCCCC1)c1ccc2ccccc2c1O | n | n | 27.9 | n | n | n
COC(=O)c1[nH]c2ccccc2c1Sc1ccccc1 | n | n | 77 | n | 95 | 73
CC(C)CNc1oc(-c2ccco2)nc1C#N | n | n | 72 | n | 97 | 80
COc1cccc(C=Nc2ccccc2C(=O)Nc2nccs2)c1OC | n | n | 68 | n | 156 | 126
CC(C)C(=O)Nc1ccc2c(c1)C(=O)N(C)[C@@H]1CC[C@H](CC(=O)N[C@@H](C)c3ccccc3)O[C@H]1CO2 | n | x | x | x | x | x
CC(=O)N1[C@@H]2c3ccc(-c4cncnc4)c(=O)n3C[C@@H]2[C@@H](CO)[C@@H]1C(=O)NCc1ccccc1Cl | n | x | x | x | x | x
COCCNC(=S)Nc1ccc2nc(N3CCCC3)cc(C)c2c1 | n | n | n | n | x | x
O=C(C[C@@H]1C[C@H]2c3cc(NC(=O)Nc4ccc(F)cc4)ccc3O[C@H]2[C@@H](CO)O1)NC1CCCCC1 | n | x | x | x | x | x
Cc1nc(NCCCO)c(C#N)c2c1COC(C)(C)C2 | x | n | 73.6 | n | 112.5 | 86.0
O=[N+]([O-])c1cccc(-c2ccc(/C=N/NC(=S)Nc3cccc(F)c3)o2)c1 | x | n | n | n | x | x
O=C(N/N=C/C=C/c1ccccc1)c1ccccn1 | x | 35.3 | 64.6 | n | 180.1 | 173.9
CCOc1cc(-c2nc3ccccn3c2NCC2CCCO2)ccc1O (stereo unspecified) | x | n | n | n | x | x
CCCC#Cc1ccc2c(c1)O[C@@H](CN(C)C(=O)CC1CC1)[C@H](C)CN([C@@H](C)CO)S2(=O)=O | n | x | x | x | x | x
C[C@@H]1CN([C@@H](C)CO)C(=O)c2cc(NS(=O)(=O)c3cccs3)ccc2O[C@H]1CN(C)C(=O)Nc1ccc(F)cc1 | n | x | x | x | x | x
COCC(=O)NC[C@@H]1[C@H](c2ccc(C3=CCCC3)cc2)[C@@H](CO)N1C(C)=O | n | x | x | x | x | x
O=C(c1cc2c(=O)n3ccccc3nc2s1)N1CCOCC1 | n | n | 79 | n | + | +
COc1ccc(-c2nnc(-c3cc4ccccc4oc3=O)o2)cc1 | n | n | n | n | x | x
c1ccc(-c2nc3nc4ccccc4nc3n2CC2CCCO2)cc1 (stereo unspecified) | x | 34 | 84 | n | 96 | 72
CCc1cc(=O)oc2c(C)c(OCC(=O)N3CCC(C(=O)O)CC3)ccc12 | n | n | 38 | n | n | n
O=C(Nc1cccc2ccccc12)N1Cc2ccccc2-n2nncc2C1 | n | n | 30 | n | 133 | 91
SMILES | Mtb BioA inh | GDH-TPI counter-1 | FBA Mtb inh | BH1578 lux ind | Mtb FBA confirm | GDH-TPI counter-2 | others
COc1ccccc1C1CN(c2ccc(F)cc2F)N=C1c1cccs1 (stereo unspecified) | n | n | 83 | n | 177 | 132
CCCn1nc2cc(C(=O)NC3CCCc4ccccc43)ccc2c1OCC (stereo unspecified) | n | n | 56 | n | 137 | 99
C[C@]12c3[nH]c4cc(-c5ccco5)ccc4c3CCN1C(=O)[C@@H](CC(=O)NCCN1CCOCC1)C[C@@H]2C(=O)N1CCOCC1 | n | n | 46.4 | n | + | +
COC(=O)c1ccc(NC(=S)NC2CC3CCC2C3)cc1 (stereo unspecified) | x | n | 37.1 | n | 85.8 | 64.5
COc1ccc(C(=O)C2CCN(C(=O)c3ccc(OC)cc3)CC2)cc1 | n | n | n | n | x | x
Cc1ccc(NC(=S)Nc2cccc3ccccc23)cc1F | n | n | 47 | n | + | 168
CCOc1ccc2[nH]c(=O)c(CN(Cc3ccco3)Cc3nnnn3Cc3ccccc3)cc2c1 | n | n | n | n | x | x
